From the supplement of paper PMC8728848
The entries come from a sample that favours the strongest signals as a whole.

Experiments:
Assay in all cases: glycan array binding signal (z-score within array); higher = stronger binding
Settings in all cases: glycan notation: IUPAC condensed, linker removed
[1] = target: Fuc(a1-2)Gal(b1-3)GalNAc(b1-3)Gal
Procedure, shortened: (§1)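 Arrays were curated from the Consortium for Functional Glycomics database, 3228 in total, and kept only where the protein sequence was available. Binding is expressed as a within-array Z-score. This score was averaged across arrays of the same protein sequence at different concentrations or buffers and across linkers, and negative values can be read as non-binding.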

Fuc(a1-2)Gal(b1-4)Glc = target: Fuc(a1-2)Gal(b1-4)Glc
Procedure, shortened: as §1

[2] = target: Fuc(a1-2)Gal(b1-4)GlcNAc(b1-3)GalNAc
Procedure, shortened: as §1

[3] = target: Fuc(a1-2)Gal(b1-4)GlcNAc(b1-6)GalNAc
Procedure, shortened: as §1

[4] = target: Fuc(a1-2)Gal6S(b1-3)GlcNAc6S
Procedure, shortened: as §1

[5] = target: Fuc(a1-2)[Gal(a1-3)]Gal(b1-4)GlcNAc
Procedure, shortened: as §1

[6] = target: Fuc(a1-2)[Gal(a1-3)]Gal(b1-4)GlcNAc(b1-2)Man(a1-3)[Fuc(a1-2)[Gal(a1-3)]Gal(b1-4)GlcNAc(b1-2)Man(a1-6)]Man(b1-4)GlcNAc(b1-4)[Fuc(a1-6)]GlcNAc
Procedure, shortened: as §1

[7] = target: Fuc(a1-2)[GalNAc(a1-3)]Gal(b1-3)GalNAc(a1-3)[Fuc(a1-2)]Gal(b1-4)GlcNAc
Procedure, shortened: as §1

[8] = target: Fuc(a1-2)[GalNAc(a1-3)]Gal(b1-3)GlcNAc(b1-2)Man(a1-3)[Fuc(a1-2)[GalNAc(a1-3)]Gal(b1-3)GlcNAc(b1-2)Man(a1-6)]Man(b1-4)GlcNAc(b1-4)[Fuc(a1-6)]GlcNAc
Procedure, shortened: as §1

[9] = target: Fuc(a1-2)[GalNAc(a1-3)]Gal(b1-4)GlcNAc(b1-6)GalNAc
Procedure, shortened: as §1

[10] = target: Fuc(a1-2)[GalNAc(a1-3)]Gal(b1-4)[Fuc(a1-3)]GlcNAc
Procedure, shortened: as §1

[11] = target: Fuc(a1-2)[GalNAc(a1-4)]Gal(b1-4)GlcNAc
Procedure, shortened: as §1

[12] = target: Fuc(a1-2)[GalNAc(b1-3)]Gal
Procedure, shortened: as §1

[13] = target: Fuc(a1-3)[Gal(b1-4)]GlcNAc(b1-2)Man(a1-3)[Fuc(a1-3)[Gal(b1-4)]GlcNAc(b1-2)Man(a1-6)]Man(b1-4)GlcNAc(b1-4)[Fuc(a1-6)]GlcNAc
Procedure, shortened: as §1

Gal(a1-3)Gal(b1-3)GlcNAc = target: Gal(a1-3)Gal(b1-3)GlcNAc
Procedure, shortened: as §1

[14] = target: Gal(a1-3)Gal(b1-3)GlcNAc(b1-2)Man(a1-3)[Gal(a1-3)Gal(b1-3)GlcNAc(b1-2)Man(a1-6)]Man(b1-4)GlcNAc(b1-4)GlcNAc
Procedure, shortened: as §1

[15] = target: Gal(a1-3)Gal(b1-3)GlcNAc(b1-6)GalNAc
Procedure, shortened: as §1

[16] = target: Gal(a1-3)Gal(b1-4)GlcNAc(b1-6)GalNAc
Procedure, shortened: as §1

[17] = target: Gal(b1-3)GlcNAc(b1-6)GalNAc
Procedure, shortened: as §1

[18] = target: Gal(b1-3)GlcNAc(b1-6)[Gal(b1-3)]GalNAc
Procedure, shortened: as §1

[19] = target: Gal(b1-3)[Fuc(a1-4)]GlcNAc
Procedure, shortened: as §1

Gal6S(b1-3)GlcNAc6S = target: Gal6S(b1-3)GlcNAc6S
Procedure, shortened: as §1

GalNAc(a1-3)Gal = target: GalNAc(a1-3)Gal
Procedure, shortened: as §1

GalNAc(b1-3)Gal = target: GalNAc(b1-3)Gal
Procedure, shortened: as §1

[20] = target: GalNAc(b1-3)Gal(a1-6)Gal(b1-4)Glc
Procedure, shortened: as §1

GalNAc(b1-3)GlcNAc = target: GalNAc(b1-3)GlcNAc
Procedure, shortened: as §1

[21] = target: GalNAc(b1-4)GlcNAc(b1-2)Man(a1-3)[GalNAc(b1-4)GlcNAc(b1-2)Man(a1-6)]Man(b1-4)GlcNAc(b1-4)GlcNAc
Procedure, shortened: as §1

GalNAc6S(b1-4)GlcNAc = target: GalNAc6S(b1-4)GlcNAc
Procedure, shortened: as §1

[22] = target: GlcNAc(a1-4)Gal(b1-4)GlcNAc(b1-3)Gal(b1-4)GlcNAc
Procedure, shortened: as §1

[23] = target: GlcNAc(b1-2)[GlcNAc(b1-4)]Man(a1-3)[GlcNAc(b1-4)][GlcNAc(b1-2)[GlcNAc(b1-6)]Man(a1-6)]Man(b1-4)GlcNAc(b1-4)[Fuc(a1-6)]GlcNAc
Procedure, shortened: as §1

Kdn(a2-6)Gal(b1-4)GlcNAc = target: Kdn(a2-6)Gal(b1-4)GlcNAc
Procedure, shortened: as §1

[24] = target: Man(a1-2)Man(a1-2)Man(a1-6)[Man(a1-3)]Man
Procedure, shortened: as §1

[25] = target: Man(a1-2)Man(a1-3)[Man(a1-2)Man(a1-6)]Man
Procedure, shortened: as §1

[26] = target: Man(a1-3)[Man(a1-6)]Man(a1-6)[Man(a1-3)]Man
Procedure, shortened: as §1

[27] = target: Man(a1-3)[Man(a1-6)]Man(b1-4)GlcNAc(b1-4)GlcNAc
Procedure, shortened: as §1

[28] = target: Neu5Ac(a2-3)Gal(b1-3)GlcNAc(b1-4)Gal(b1-4)Glc
Procedure, shortened: as §1

[29] = target: Neu5Ac(a2-3)Gal(b1-4)GlcNAc(b1-3)Gal(b1-4)GlcNAc(b1-3)Gal(b1-4)GlcNAc(b1-2)Man(a1-3)[Neu5Ac(a2-3)Gal(b1-4)GlcNAc(b1-3)Gal(b1-4)GlcNAc(b1-3)Gal(b1-4)GlcNAc(b1-2)Man(a1-6)]GalNAc
Procedure, shortened: as §1

[30] = target: Neu5Ac(a2-3)Gal(b1-4)GlcNAc(b1-3)[Neu5Ac(a2-3)Gal(b1-4)GlcNAc(b1-6)]GalNAc
Procedure, shortened: as §1

[31] = target: Neu5Ac(a2-6)Gal(b1-4)GlcNAc(b1-2)Man(a1-6)[Gal(b1-4)GlcNAc(b1-2)Man(a1-3)]Man(b1-4)GlcNAc(b1-4)GlcNAc
Procedure, shortened: as §1

[32] = target: Neu5Ac(a2-8)Neu5Ac(a2-8)Neu5Ac(a2-3)Gal(b1-4)Glc
Procedure, shortened: as §1

[33] = target: Neu5Gc(a2-8)Neu5Gc(a2-3)Gal(b1-4)GlcNAc(b1-3)Gal(b1-4)GlcNAc
Procedure, shortened: as §1

B1: Cohesin-hDECTIN-1 (Homo sapiens) (protein)
chain: LDITSHHHHHHDDLDAVRIKVDTVNAKPGDTVRIPVRFSGIPSKGIANCDFVYSYDPNVLEIIEIEPGDIIVDPNPDKSFDTAVYPDRKIIVFLFAEDSGTGAYAITKDGVFATIVAKVKEGAPNGLSVIKFVEVGGFANNDLVEQKTQFFDGGVNVGDTTEPATPTTPVTTPTTTDDLDAASSSPCPPNWIIYEKSCYLFSMSLNSWDGSKRQCWQLGSNLLKIDSSNELGFIVKQVSSQPDNSFWIGLSRPQTEVPWLWEDGSTFSSNLFQIRTTATQENPSPNCVWIHVSVIYDQLCSVPSYSICEKKFM
For B1, which “glycan array binding signal (z-score)” value [1] is on record?
Its value is 1.86.

What about the “glycan array binding signal (z-score)” value (Fuc(a1-2)Gal(b1-4)Glc) of the same binder?
The value was -0.162.

And the “glycan array binding signal (z-score)” value [2]?
The value was -0.382.

And the “glycan array binding signal (z-score)” value [3]?
Its value is 2.93.

And the “glycan array binding signal (z-score)” value [4]?
The value was 0.18.

And the “glycan array binding signal (z-score)” value [5]?
The value was -0.206.

What about the “glycan array binding signal (z-score)” value [6] of the same binder?
Its value is -0.435.

What about the “glycan array binding signal (z-score)” value [7] of the same binder?
The value was -0.177.

And the “glycan array binding signal (z-score)” value [8]?
Its value is -0.305.

And the “glycan array binding signal (z-score)” value [9]?
Its value is 6.29.

And the “glycan array binding signal (z-score)” value [10]?
Its value is -0.149.

And the “glycan array binding signal (z-score)” value [11]?
Its value is 4.25.

What about the “glycan array binding signal (z-score)” value [12] of the same binder?
Its value is 4.83.

What about the “glycan array binding signal (z-score)” value [13] of the same binder?
The value was -0.51.

And the “glycan array binding signal (z-score)” value (Gal(a1-3)Gal(b1-3)GlcNAc)?
The value was 4.04.

And the “glycan array binding signal (z-score)” value [14]?
Its value is 0.993.

What about the “glycan array binding signal (z-score)” value [15] of the same binder?
Its value is 7.58.

And the “glycan array binding signal (z-score)” value [16]?
Its value is 5.86.

And the “glycan array binding signal (z-score)” value [17]?
Its value is 6.01.

What about the “glycan array binding signal (z-score)” value [18] of the same binder?
Its value is -0.299.

What about the “glycan array binding signal (z-score)” value [19] of the same binder?
Its value is -0.306.

What about the “glycan array binding signal (z-score)” value (Gal6S(b1-3)GlcNAc6S) of the same binder?
The value was 1.2.

And the “glycan array binding signal (z-score)” value (GalNAc(a1-3)Gal)?
The value was 2.65.

And the “glycan array binding signal (z-score)” value (GalNAc(b1-3)Gal)?
The value was 5.2.

And the “glycan array binding signal (z-score)” value [20]?
The value was 4.68.

And the “glycan array binding signal (z-score)” value (GalNAc(b1-3)GlcNAc)?
The value was 3.33.

What about the “glycan array binding signal (z-score)” value [21] of the same binder?
Its value is 0.004.

And the “glycan array binding signal (z-score)” value (GalNAc6S(b1-4)GlcNAc)?
The value was 4.98.

And the “glycan array binding signal (z-score)” value [22]?
Its value is -0.476.

And the “glycan array binding signal (z-score)” value [23]?
The value was -0.586.

And the “glycan array binding signal (z-score)” value (Kdn(a2-6)Gal(b1-4)GlcNAc)?
The value was -0.471.

What about the “glycan array binding signal (z-score)” value [24] of the same binder?
The value was -0.33.

What about the “glycan array binding signal (z-score)” value [25] of the same binder?
The value was -0.432.

What about the “glycan array binding signal (z-score)” value [26] of the same binder?
The value was -0.272.

What about the “glycan array binding signal (z-score)” value [27] of the same binder?
The value was -0.44.

What about the “glycan array binding signal (z-score)” value [28] of the same binder?
The value was -0.22.

What about the “glycan array binding signal (z-score)” value [29] of the same binder?
The value was -0.295.

And the “glycan array binding signal (z-score)” value [30]?
Its value is -0.163.

And the “glycan array binding signal (z-score)” value [31]?
The value was -0.561.

What about the “glycan array binding signal (z-score)” value [32] of the same binder?
The value was -0.569.

What about the “glycan array binding signal (z-score)” value [33] of the same binder?
Its value is -0.091.
